40 compounds from the supplement of paper PMC11732987, “Enantioselective OTUD7B fragment discovery through chemoproteomics screening and high-throughput optimisation” (Communications Chemistry, 2025) can be followed below.

Unmarked numbers belong to inactive results.

The assay has as its target T1, VCPIP1 (UniProt Q96JH7).
T1 sequence (whole entry): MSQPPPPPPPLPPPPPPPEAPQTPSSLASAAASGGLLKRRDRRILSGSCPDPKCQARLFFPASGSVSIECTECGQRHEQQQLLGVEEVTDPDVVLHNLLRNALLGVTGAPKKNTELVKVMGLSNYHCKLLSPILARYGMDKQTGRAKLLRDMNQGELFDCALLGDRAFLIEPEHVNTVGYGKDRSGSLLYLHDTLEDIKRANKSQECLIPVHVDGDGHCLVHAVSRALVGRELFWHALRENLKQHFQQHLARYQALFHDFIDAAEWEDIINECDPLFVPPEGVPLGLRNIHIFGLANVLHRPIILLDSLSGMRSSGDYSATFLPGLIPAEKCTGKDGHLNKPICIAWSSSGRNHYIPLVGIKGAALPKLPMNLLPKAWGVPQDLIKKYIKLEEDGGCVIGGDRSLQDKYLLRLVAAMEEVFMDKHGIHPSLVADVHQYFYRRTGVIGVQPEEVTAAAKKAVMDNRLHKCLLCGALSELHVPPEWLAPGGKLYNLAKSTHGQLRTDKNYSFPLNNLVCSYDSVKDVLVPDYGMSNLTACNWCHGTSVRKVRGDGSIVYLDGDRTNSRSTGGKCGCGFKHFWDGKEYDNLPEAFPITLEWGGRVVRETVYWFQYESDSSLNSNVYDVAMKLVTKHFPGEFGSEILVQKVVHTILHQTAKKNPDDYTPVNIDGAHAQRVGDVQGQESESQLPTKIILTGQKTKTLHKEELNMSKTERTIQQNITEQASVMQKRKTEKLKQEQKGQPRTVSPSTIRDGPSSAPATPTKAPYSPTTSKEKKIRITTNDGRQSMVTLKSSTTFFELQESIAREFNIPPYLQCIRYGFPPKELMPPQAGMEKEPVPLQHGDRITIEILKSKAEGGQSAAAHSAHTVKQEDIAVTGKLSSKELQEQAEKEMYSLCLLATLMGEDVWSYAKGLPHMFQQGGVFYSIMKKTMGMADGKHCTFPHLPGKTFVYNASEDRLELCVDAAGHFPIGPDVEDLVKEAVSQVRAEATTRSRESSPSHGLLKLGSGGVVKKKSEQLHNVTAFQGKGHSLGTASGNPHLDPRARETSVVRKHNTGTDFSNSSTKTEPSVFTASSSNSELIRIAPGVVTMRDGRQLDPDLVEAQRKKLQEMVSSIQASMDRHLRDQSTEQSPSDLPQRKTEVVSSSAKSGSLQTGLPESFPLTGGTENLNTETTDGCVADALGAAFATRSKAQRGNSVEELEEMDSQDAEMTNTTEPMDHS
Kind of assay: log2 ratio of Biotin-Ahx-Ub-VS probe labelling (fragment/DMSO); higher = less target engagement (more negative = stronger competition), active = hit call of the paper (q ≤ 0.05, log2 ratio ≤ -1). The note with it: compound concentration: 200 uM; treatment time: 3 h. How it is done:
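Competitive ABPP in HEK293T cell lysate. Lysates were treated with each chloroacetamide fragment at 200 µM for 3 h, then with Biotin-Ahx-Ub-VS (0.5 µM, 1 h), NeutrAvidin-enriched and analysed by diaPASEF LC-MS/MS. Protein LFQ was median-normalised; average log2 ratio is fragment/DMSO from an unpaired t-test (n=3 treated, n=44 DMSO). Hits: q ≤ 0.05, log2 ratio ≤ -1, unique peptides ≥ 2.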
In the case of `O=C(CCl)N1c2ccccc2NC(=O)C12CCCC2`, the “log2 ratio of Biotin-Ahx-Ub-VS probe labelling” value (“log2 ratio” for short) is -0.744.

Consider `O=C(CCl)Nc1cccc(C(=O)N2CCSCC2)c1`, for which the “log2 ratio” value was -2.83.

Consider `Cc1cccc2nc(CCNC(=O)CCl)cn12.Cl`, for which the “log2 ratio” value was -1.77 (active).

With `Cc1nc(CN2CCCN(C(=O)CCl)CC2)no1.Cl`, the “log2 ratio” value was -0.1.

For `CS(=O)(=O)c1ccc(NC(=O)CCl)cc1`, the “log2 ratio” value was -1.23 (active).

`O=C(O)C1Cc2ccccc2CN1C(=O)CCl` (stereo not given): the “log2 ratio” value was -0.368.

On to `O=C(CCl)NCc1cccc(N2CCCC2=O)c1`, for which the “log2 ratio” value was -1.04 (active).

For `Cc1noc(C)c1CNC(=O)CCl`, the “log2 ratio” value is -1.8 (active).

As to `Cc1ccn2cc(CNC(=O)CCl)nc2c1.Cl`, the “log2 ratio” value is -0.598.

Turning to `O=C(CCl)N1CCOCCC1c1ccccc1` (stereo not given), the “log2 ratio” value is -0.265.

`Cc1ccccc1OCC(=O)N1CCN(C(=O)CCl)CC1`: the “log2 ratio” value was -1.16 (active).

Regarding `Cl.O=C(CCl)N1CC(c2ccc(Br)cn2)C1`, the “log2 ratio” value was -1.3 (active).

With `Cl.Cn1ncc2c1CCCC2NC(=O)CCl` (stereo not given), the “log2 ratio” value was -1.7 (active).

For the compound `Cc1noc(N2CCN(C(=O)CCl)CC2)n1.Cl`, the “log2 ratio” value is 0.15.

With `Cc1cccc(N(CCC#N)C(=O)CCl)c1C`, the “log2 ratio” value was -2.23 (active).

For the compound `Cc1cccnc1NC(=O)C1CCN(C(=O)CCl)CC1.Cl`, the “log2 ratio” value is -0.543.

As to `O=C(CCl)N1CCC(C(O)c2ccc(F)cc2)CC1` (stereo not given), the “log2 ratio” value is -0.764.

Consider `C/C(=C\CNC(=O)CCl)c1cnn(C)c1.Cl`, for which the “log2 ratio” value is -1.53 (active).

As to `Cl.O=C(CCl)NCCN1CCc2ccccc21`, the “log2 ratio” value was -1.9 (active).

In the case of `O=C(CCl)N(C1CCCC1)C1CCS(=O)(=O)C1` (stereo not given), the “log2 ratio” value is -0.0269.

Consider `Cc1cc(CC(C)NC(=O)CCl)n[nH]1` (stereo not given), for which the “log2 ratio” value is 0.107.

On to `O=C(CCl)N1CCC(C(=O)N2CCCCCC2)CC1`, for which the “log2 ratio” value is -0.246.

Take `CCN(Cc1ccc(C#N)cc1F)C(=O)CCl`: the “log2 ratio” value was -0.594.

Turning to `Cc1ccc(-c2nnc(C)[nH]2)c(NC(=O)CCl)c1`, the “log2 ratio” value is -2.55 (active).

Regarding `O=C(CCl)N1CCc2nc[nH]c2C1c1ccc(Cl)cc1` (stereo not given), the “log2 ratio” value was -1.07 (active).

Consider `O=C(CCl)Nc1ccccc1C(F)(F)F`, for which the “log2 ratio” value was -0.635.

On to `Cc1cccc(C(CNC(=O)CCl)N2CCOCC2)c1.Cl` (stereo not given), for which the “log2 ratio” value is -0.833.

In the case of `O=C(CCl)NCc1ccc(Cl)cc1`, the “log2 ratio” value is -1.16 (active).

Take `CNC(=O)C1CCN(C(=O)CCl)CC1`: the “log2 ratio” value was -0.28.

`COc1cc(Cl)c(C)cc1NC(=O)CCl`: the “log2 ratio” value is -1.24 (active).

Regarding `Cc1cc(Cl)ccc1NC(=O)CCl`, the “log2 ratio” value is -0.193.

Turning to `C#Cc1cccc(NC(=O)CCl)c1`, the “log2 ratio” value is -2.17 (active).

As for `CC1Cc2ccccc2N1C(=O)CCl` (stereo not given), the “log2 ratio” value is -1.3 (active).

Take `COc1ccccc1C(C)NC(=O)CCl` (stereo not given): the “log2 ratio” value was -0.998.

With `O=C(CCl)NC1CCOc2ccccc21` (stereo not given), the “log2 ratio” value is -2.21 (active).

Take `Cc1nc(CN2CCN(C(=O)CCl)CC2)cs1`: the “log2 ratio” value is -0.304.

`O=C(CCl)N1CCOCC1C1CC1` (stereo not given): the “log2 ratio” value is -0.493.

Turning to `CCc1c[nH]c(CNC(=O)CCl)n1.Cl`, the “log2 ratio” value was -0.554.

For `NC(=O)C1CCCCN1C(=O)CCl` (stereo not given), the “log2 ratio” value was -0.253.

On to `Cl.O=C(CCl)NCc1ccnc(Oc2ccccc2F)c1`, for which the “log2 ratio” value is -2.73 (active).
